The structures appear in SMILES notation. Results filed as inconclusive are left out. The source made the active and inactive calls. Calls follow the shape of the dose curve; as a rule, active = well fitted inhibition curve with a large enough effect; inconclusive = small, poorly fitted or top-dose-only effect; inactive = no such curve, though single readings can be large or run the other way.
Potency is read from the fitted curve at half-maximal effect.

This experiment is described as follows: Acumen qHTS Assay for Inhibitors of the mTORC1 Signaling Pathway in MEF (Tsc2-/-, p53-/-) Cells: Hit Validation.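 Also: phospho-rpS6 Ser235/236 immunofluorescence normalized to propidium iodide cell count; nearly all actives have a fitted effect of over 65% in size.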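 As to activity change, negative = inhibition: cells exposed to compound for 24 hours; plate controls were DMSO for no effect and 7.5 nM rapamycin control for full effect.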 The note with it: Acumen imaging; activity change, negative = inhibition: at 37.3 µM (top of the series). (In general: Quantitative high-throughput screening tests each substance at several concentrations.)
With `COc1cc(C(=O)N(CCCN(C)C)c2nc3c(OC)cccc3s2)cc(OC)c1OC`, the activity change, negative = inhibition came out at 19.6%. Regarding `CCN(CC)CCOC(=O)c1ccc(NC(=O)c2nn(-c3ccc(C)cc3)c(=O)c3c2c2ccccc2n3C)cc1`, the Potency is 4.14 µM (active).

Turning to `CCOc1ccc(NC(=O)c2sc3nc4c(cc3c2N)CCCCCC4)cc1`, the Potency is 9.27 µM (active). Take `Cc1cccc(OCc2ccc(-c3nc(C#N)c(NCCN(C)C)o3)o2)c1`: the activity change, negative = inhibition came to 0.2%. In the case of `O=C(CCCn1c(=O)c2ccccc2n(Cc2cccc(Cl)c2)c1=O)NCCc1ccc(Cl)cc1`, the activity change, negative = inhibition was -4.01%. For `COc1ccc(NC(=O)CCS(=O)(=O)c2nc(-c3cccs3)cc(C(F)(F)F)n2)cc1OC`, the activity change, negative = inhibition was -87.3%.

With `CC(C)Oc1ccc(CNC(=O)c2ccc3nc(SCc4ccc(F)cc4)n(C)c3c2)cc1`, the activity change, negative = inhibition is -8.96%.

`CCCCOc1ccccc1C1CC(=O)Nc2ccc3ccccc3c21` (stereo unspecified): the activity change, negative = inhibition is -10.2%. As to `COc1ccc(-c2cc(C(F)(F)F)nc(S(C)(=O)=O)n2)cc1`, the activity change, negative = inhibition was -88.8%. On the same count and under the same terms, to `C=CCc1c(C)nc2nc(SCC(=O)Nc3ccc(C)c(C)c3)nn2c1C` belongs -88.7%; to `CCc1ccc(NC(=O)CSc2nccn2C2CCCC2)cc1`, -3.21%.

Turning to `CCCN(CCC)CCCNC(=O)C1CCN(c2nc3ccc(CC)cc3s2)CC1`, the Potency is 11.7 µM (active). Regarding `N=c1n(CCN2CCCCC2)c2ccccc2n1CC(O)COc1ccc(Cl)cc1Cl` (stereo unspecified), the Potency was 5.21 µM (active). `COc1ccc(C2=NS(=O)(=O)N(C)C(C(=O)Nc3ccc(OC(F)(F)F)cc3)=C2)cc1`: the activity change, negative = inhibition was 2.76%. For the molecule `CC(C(=O)NCc1cccc(Br)c1)n1ncn2cccc2c1=O` (stereo unspecified), the activity change, negative = inhibition was determined as 1.66%. For the molecule `Cc1nn(C(C)C(=O)NC2CCC(C)CC2)c(=O)c2c1sc1ccccc12` (stereo unspecified), the activity change, negative = inhibition is -5.69%.

Source of the values: PubChem BioAssay AID651784 (National Center for Advancing Translational Sciences (NCATS), 2012).
